Results on 53 compounds are retold here after ChEMBL document CHEMBL4888484, “Replenishing the malaria drug discovery pipeline: Screening and hit evaluation of the MMV Hit Generation Library 1 (HGL1) against asexual blood stage Plasmodium falciparum ,using a nano luciferase reporter read-out” (2022).

The structures appear in SMILES notation. Values joined by “and” are separate entries in the source; they are usually repeats but may differ in a detail not shown here. Equal entries are not always repeated. Screen size: about 150,000 compounds; about 540 (0.36%) showed an effect of 50% or more. The sample as a whole holds a higher share of strong results than the screen did.

For this experiment, the system named is Plasmodium falciparum. Briefly: Primary screen in NF54 nanoGlo assay, in single point, at 2uM, 72h; a lower Z score goes with more inhibition. The conditions noted are these: timepoint 72 hour. The class given is functional, Erythrocyte.

On to `CCC(=O)N1c2ncnn2C(c2ccc(C)cc2)CC1c1ccccc1` (stereo unspecified), for which the % Inhibition – broadly, the relative decrease from the control value, in per cent – is listed as 3% and the Z score was found to be -0.41.
As for `O=C(c1cccc(C(=O)N2CCN(C(c3ccccc3)c3ccccc3)CC2)c1)N1CCN(C(c2ccccc2)c2ccccc2)CC1`, the “% Inhibition” value is 54% and the Z score is recorded as -11.5.
The matching figures for `O=C(NCCn1c(=O)[nH]c2ccsc2c1=O)c1cc(-c2ccc(F)cc2)c[nH]1`: -4% and 0.72.
On to `Cc1cc(=O)n(CC(=O)N2CCCC[C@@H]2CCc2ccccc2)nc1C`, for which the “% Inhibition” value is on record as -18% and the Z score was 3.31.
Take `O=C1NCCN1CCN1CCc2[nH]ncc2C1`: the “% Inhibition” value is given as -10% and the Z score is given as 1.34.
As to `CCOC[C@H]1CCN(C(=O)C2(O)CN(C(=O)OC(C)(C)C)C2)C1`, the “% Inhibition” value was -4% and the Z score is 0.81.
In the case of `CN1CC2(CCN(C(=O)c3ccccc3O)CC2)C[C@@H](c2ccccc2)C1=O`, the “% Inhibition” value is reported as -14% and the Z score worked out at 1.81.
The matching figures for `COc1ccc(-c2n[nH]c3c2C(=O)C[C@@H](c2ccccc2)C3)cc1`: -5% and 0.48.
With `Cc1nc2cc(NC(=O)[C@@]3(C)CCCN(C(=O)c4ccccc4)C3)ccc2o1`, the “% Inhibition” value worked out at 55% and the Z score is listed as -8.5.
`CC(C)n1ccnc1[C@H]1CCCN(C(=O)c2cnc3c(c2)CCCC3)C1`: the “% Inhibition” value is given as 3% and the Z score came to -0.26.
Taken in the same sequence, the figures for `CCc1cc(N2CCN(CCc3ccccc3)C(=O)C2)ncn1` were -15% and 2.
`CN1C(=O)CC[C@@]12CCN(C(=O)Nc1ccc3c(c1)OCCO3)C2`: the “% Inhibition” value is listed as -5% and the Z score is given as 0.78.
For `CC(=O)c1cccc(NC(=O)[C@@]23CCC(=O)N2c2ccccc2C(=O)N3C)c1`, the “% Inhibition” value worked out at 84% and the Z score is -11.29.
Consider `CS(=O)(=O)N1CCN(S(=O)(=O)N2CCN(c3ccccc3Cl)CC2)CC1`, for which the “% Inhibition” value is reported as 5% and the Z score is on record as -0.74.
Take `NC(=O)c1ccc(NCCOc2cccc(Cl)c2Cl)nn1`: the “% Inhibition” value is -9% and the Z score stood at 1.2.
The matching figures for `CCC1([C@@](O)(C#CCN(Cc2ccccc2)C(C)(C)C)c2ccccc2)CCCC1`: 33% and -3.73.
Regarding `COc1ccc(-c2csc(-c3nc(-c4cccc(Cl)c4)cs3)n2)cc1`, the “% Inhibition” value is listed as -13% and the Z score came out at 1.47.
On to `Cc1ccc(N(C)C(C)C)c(C(=O)NC[C@H]2CCC3(CCOCC3)O2)c1`, for which the “% Inhibition” value amounted to -1% and the Z score is 0.19.
For the compound `CC(C)(C)OC(=O)CCc1cccnc1C(=O)O`, the “% Inhibition” value came to -18% and the Z score is 1.85.
On to `O=C1CC(C(=O)N2CCCC2c2ccncc2)CN1c1ccccc1` (stereo unspecified), for which the “% Inhibition” value is -8% and the Z score was determined as 1.05.
Take `O=C(Cn1nnc2ccccc21)N(Cc1cccnc1)C1(C(=O)Nc2ccc3c(c2)OCO3)CCCC1`: the “% Inhibition” value is 5% and the Z score is -0.59.
Turning to `O=C(CC1CCCCC1)NCC1CCN(c2cc(-c3cccnc3)n[nH]2)CC1`, the “% Inhibition” value is listed as -17% and the Z score stood at 1.71.
For `Cc1ccc(S(=O)(=O)N2CCO[C@@H](COc3ccccc3)C2)c(C)c1NS(C)(=O)=O`, the “% Inhibition” value was 0% and the Z score was determined as 0.05.
Take `C[C@@]1(C(=O)NCc2ccccc2)Cn2nc(-c3ccccc3)cc2C(=O)N1c1ccc2c(c1)OCCO2`: the “% Inhibition” value is 52% and the Z score is recorded as -8.25.
Taken in the same sequence, the figures for `CN(C)c1ccc(NC(=O)C2(N(Cc3ccccc3)C(=O)Cn3nnc4ccccc43)CCCC2)cc1` were 5% and -0.62.
For the compound `COc1ccc(-c2nn(-c3ccccc3C)cc2CN(C)Cc2nccn2C)cc1F`, the “% Inhibition” value turned out to be -8% and the Z score is recorded as 1.05.
For the compound `COc1ccc(-c2cc(OC(F)(F)F)ccc2O)nn1`, the “% Inhibition” value is -8% and the Z score is given as 1.53.
Take `O=C(Cn1ncn2nc(-c3ccccc3)cc2c1=O)N1CCCCC1`: the “% Inhibition” value is recorded as -20% and the Z score is on record as 1.75.
Taken in the same sequence, the figures for `CCOc1nc(-c2cccc(F)c2)n(-c2ccc(NC(=O)Nc3ccc(F)cc3F)cc2)n1` were -9% and 1.18.
On to `CCn1ncnc1CNC1CC(c2ccc(Br)cc2)C1` (stereo unspecified), for which the “% Inhibition” value is -13% and the Z score is reported as 1.96.
On to `Cn1ccc(NS(=O)(=O)c2cccc3c2N=S=N3)n1`, for which the “% Inhibition” value worked out at -1% and the Z score is on record as 0.06.
As to `COc1ccc(CC(=O)N2CC3(C[C@H](N4CCN(C)CC4)CO3)C2)cc1`, the “% Inhibition” value worked out at -7% and the Z score is 1.04.
The matching figures for `CN(C)c1noc(CN2CCc3ccc(F)cc3C2)n1`: 51% and -2.97.
As for `Cc1ccc(NC(=O)Cc2nnc(-c3ccc4ncccc4c3)o2)c(Cl)c1`, the “% Inhibition” value is recorded as -6% and the Z score was 0.57.
Turning to `c1ccc2c(N3CCCC3)nc(N3CCN(C4CCCCC4)CC3)nc2c1`, the “% Inhibition” value is reported as -5% and the Z score is 0.7.
As to `COc1ccc(-c2ccnc(N[C@H]3CCN(C4CCOCC4)C3=O)n2)cc1`, the “% Inhibition” value came to -13% and the Z score is reported as 2.48.
On to `COc1ccc(CN(Cc2nnn(C)n2)C2CCCCC2)cc1OC`, for which the “% Inhibition” value was -7% and the Z score was 1.05.
For the compound `O=C(NC1CC1)c1ccccc1C(=O)c1ccc(F)cc1`, the “% Inhibition” value was found to be -8% and the Z score is listed as 1.02.
The matching figures for `Cc1cnccc1NCCNCc1ccnc(C(C)C)n1`: -15% and 1.39.
In the case of `CCC(=O)NC1=NN2C(=NC(c3ccc(Cl)cc3)=C[C@H]2c2ccc(F)cc2)N1`, the “% Inhibition” value is listed as 5% and the Z score came to -0.64.
Taken in the same sequence, the figures for `NC(=O)c1ccccc1NC(=O)C1CCN(c2cc(N3CCCC3)ncn2)CC1` were 7% and -1.36.
Turning to `Cn1c(-c2ccc(Cl)c(Cl)c2)c[n+](CC(=O)c2ccc(F)cc2)c1N`, the “% Inhibition” value is reported as 37% and the Z score is given as -4.75.
As to `CCn1c(CCc2cccc(NC(=O)Nc3ccccc3)c2)nc2ccccc21`, the “% Inhibition” value is reported as 1% and the Z score was determined as -0.11.
Take `Cc1nccn1CC(=O)N[C@@H](C)C1=CCCCC1`: the “% Inhibition” value is 3% and the Z score is -0.38.
For the compound `O=C(Nc1cccc(CNc2ncccn2)c1)c1ccco1`, the “% Inhibition” value was -4% and the Z score worked out at 0.39.
Taken in the same sequence, the figures for `O=C(N[C@@H](CN1CCCC1)c1ccccc1)N1CCC(c2ccn[nH]2)CC1` were 50% and -8.21.
Consider `COc1ccc(Cl)cc1C(=O)N[C@H]1CCc2nn(C)c(=O)cc2C1`, for which the “% Inhibition” value is -18% and the Z score was determined as 3.11.
`Oc1nc(N2CCOC3(CCCC3)C2)ncc1F`: the “% Inhibition” value came out at 55% and the Z score was -9.19.
`COC(=O)c1ccc(C[N+]2(C[C@H]3COC4(CCCCC4)O3)CCCC2)cc1`: the “% Inhibition” value is -5%. Further, the Z score (2 µM) was 0.44 and 0.65.
As for `COc1ccc(-c2cncc(CN3CCCC3)c2)cc1OC`, the “% Inhibition” value is on record as -9% and the Z score worked out at 1.71.
`Cc1ccccc1Cn1cnc2c1c(=O)n(C1CCCCC1)c(=O)n2-c1ccccc1Cl`: the “% Inhibition” value was 70% and the Z score is -7.57.
Take `Cc1ccc(-n2nc(C)cc2NS(=O)(=O)c2c(C)nn(C(C)C)c2C)nn1`: the “% Inhibition” value was -9% and the Z score came to 1.42.
Taken in the same sequence, the figures for `COc1cc(Cl)c(CNC(C)(C)CO)cc1OC` were 4% and -0.67.
